The results in this text go back to PubChem BioAssay (NCI).

About 83,000 compounds went through this panel and 20% of them were active in at least one assay; those are over-represented in the sample as a whole.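 Step 1: grow cells in 96-well plates. Step 2: add test compound at a single concentration. Step 3: incubate 48 h. Step 4: record percent growth.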 Unmarked numbers belong to inactive results. The source made the active and inactive calls. Rule for the calls: active = growth percent below 10; inactive = the rest.

Test systems include SK-MEL-2 melanoma; EKVX NSCLC; SN12C renal; UO-31 renal; TK-10 renal; ACHN renal; CAKI-1 renal; A498 renal; CCRF-CEM leukemia; MOLT-4 leukemia; SR leukemia; RPMI-8226 leukemia; OVCAR-8 ovarian; OVCAR-5 ovarian; OVCAR-4 ovarian; SK-OV-3 ovarian; IGROV1 ovarian; OVCAR-3 ovarian; HS 578T breast; NCI/ADR-RES ovarian.
Assay in all cases: NCI-60 one-dose screen, 48 h (100 = growth as untreated, 0 = no growth, -100 = all killed)
Common to all, as to conditions: 10 µM unless noted

Take `COc1ccc2c(c1)c(-c1cc(N)n3nc(-c4c[nH]c5ccccc45)cc3n1)cn2C`: the growth in the assay on SK-MEL-2 melanoma was -65.4% (active); in the assay on EKVX NSCLC, -79.6% (active); with SN12C renal it was -81% (active); with UO-31 renal, -71.1% (active); with TK-10 renal it was -92.5% (active); in the assay with ACHN renal it was -79.6% (active). Further, the growth in the assay with CAKI-1 renal is -70.2% (active); in the assay on A498 renal it was -57.8% (active); in the assay with CCRF-CEM leukemia, -25.1% (active); with MOLT-4 leukemia, -1.51% (active); with SR leukemia it was 6.54% (active); in the assay on RPMI-8226 leukemia, -9.07% (active). The growth in the assay on OVCAR-8 ovarian is -74.7% (active); in the assay with OVCAR-5 ovarian, -69.7% (active); in the assay with OVCAR-4 ovarian it was -29.8% (active); in the assay on SK-OV-3 ovarian, -55.6% (active); in the assay with IGROV1 ovarian, -62.4% (active); in the assay with OVCAR-3 ovarian it was -71.1% (active). For the same compound, the results for the growth in the assay on HS 578T breast and in the assay on NCI/ADR-RES ovarian were -17.9% (active) and -43.3% (active), respectively.

As to `Cc1ccc(C(C(=O)NC2CCCCC2)N(Cc2ccccc2Cl)C(=O)c2ccc(CN3CCOCC3)o2)o1` (stereo not given), the growth in the assay with SK-MEL-2 melanoma was 92.8%; in the assay on EKVX NSCLC it was 89%; in the assay on SN12C renal, 95%; with UO-31 renal, 71.1%; in the assay with TK-10 renal, 101%; in the assay with ACHN renal it was 104%. In addition, the growth in the assay on CAKI-1 renal is 72.4%; in the assay with A498 renal, 119%; in the assay with CCRF-CEM leukemia, 86.8%; with MOLT-4 leukemia, 70.3%; with SR leukemia it was 103%; in the assay on RPMI-8226 leukemia, 80.4%. In addition, the growth in the assay with OVCAR-8 ovarian was 104%; with OVCAR-5 ovarian, 99.8%; in the assay on OVCAR-4 ovarian it was 96.8%; in the assay on SK-OV-3 ovarian, 112%; in the assay on IGROV1 ovarian, 92.5%; with OVCAR-3 ovarian it was 110%. The growth with HS 578T breast is 86%; with NCI/ADR-RES ovarian, 87.5%.

For the compound `Cc1ccc(C(=O)Nc2cc(-c3ccccc3)cc(C(F)(F)F)c2)cc1C#Cc1cnc2cccnn12`, the growth is 58.7% with SK-MEL-2 melanoma; 63% in the assay with EKVX NSCLC; 65.9% with SN12C renal; 56.5% with UO-31 renal; 79.3% with TK-10 renal; 59.9% in the assay with ACHN renal. Besides, the growth with CAKI-1 renal is 70.4%; in the assay with A498 renal it was 133%; with CCRF-CEM leukemia, 38.1%; in the assay on MOLT-4 leukemia it was 35.5%; in the assay on SR leukemia it was 44.8%; with RPMI-8226 leukemia, 36.9%. Besides, the growth in the assay on OVCAR-8 ovarian was 75.3%; with OVCAR-5 ovarian it was 85.3%; in the assay on OVCAR-4 ovarian, 49%; in the assay on SK-OV-3 ovarian, 123%; in the assay on IGROV1 ovarian, 93.1%; with OVCAR-3 ovarian, 95.5%. Moreover, the results for the growth in the assay with HS 578T breast and in the assay on NCI/ADR-RES ovarian were 85.3% and 63.2%, respectively.

For the compound `C=CCn1c(O)c(N=Nc2nc(-c3cc4ccccc4oc3=O)cs2)c2ccccc21`, the growth with SK-MEL-2 melanoma is 64.4%; in the assay on EKVX NSCLC, 55.7%; in the assay on SN12C renal, 90.7%; with UO-31 renal it was 101%; in the assay on TK-10 renal, 90.9%; in the assay on ACHN renal, 78.4%. Besides, the growth was 94.3% in the assay on CAKI-1 renal; 137% with A498 renal; 35.8% in the assay on CCRF-CEM leukemia; 98.3% in the assay on MOLT-4 leukemia; 16.2% in the assay on SR leukemia; 106% with RPMI-8226 leukemia. The growth was 80.9% in the assay with OVCAR-8 ovarian; 18.6% in the assay on OVCAR-5 ovarian; 80.9% in the assay with OVCAR-4 ovarian; 112% in the assay on SK-OV-3 ovarian; 23.9% in the assay with IGROV1 ovarian; 49.3% in the assay on OVCAR-3 ovarian. Moreover, the growth in the assay with HS 578T breast is 27.5%; in the assay on NCI/ADR-RES ovarian it was 91.6%.

On to `CC(C)(C)c1cc(-c2cc(-c3ccccc3)[nH]c(=O)c2C#N)cc(C(C)(C)C)c1`, for which the growth with SK-MEL-2 melanoma is 94.4%; in the assay on EKVX NSCLC, 34.2%; in the assay with SN12C renal, 30.7%; in the assay on UO-31 renal, 24.2%; in the assay on TK-10 renal, 27.6%; with ACHN renal it was 23.3%. The growth in the assay on CAKI-1 renal is -11.5% (active); in the assay on A498 renal it was 21.5%; in the assay with CCRF-CEM leukemia, 68.9%; in the assay with MOLT-4 leukemia, 70.9%; in the assay with SR leukemia, 43.4%; with RPMI-8226 leukemia, 66.9%. Moreover, the growth in the assay with OVCAR-8 ovarian is 7.14% (active); in the assay on OVCAR-5 ovarian it was 45.9%; with OVCAR-4 ovarian, 5.22% (active); in the assay on SK-OV-3 ovarian it was 43.7%; in the assay on IGROV1 ovarian, 35.1%; in the assay with OVCAR-3 ovarian it was 27.1%. Moreover, the growth is -3.49% (active) in the assay on HS 578T breast and 25.9% in the assay on NCI/ADR-RES ovarian.

For `O=C(c1ccc(Cl)cc1)C1[C@H](c2ccccc2Cl)[C@@H](c2ccccc2)NC12C(=O)Nc1ccc(Cl)cc12` (stereo not given in full), the growth with SK-MEL-2 melanoma was -87.1% (active); in the assay on EKVX NSCLC it was -23.5% (active); in the assay on SN12C renal it was -90.4% (active); in the assay with UO-31 renal, -51.2% (active); in the assay with TK-10 renal it was -0.422% (active); in the assay with ACHN renal, -26.1% (active). The growth with CAKI-1 renal is -20.2% (active); with A498 renal, -40.7% (active); in the assay with CCRF-CEM leukemia it was -6.99% (active); in the assay with MOLT-4 leukemia it was -29.4% (active); with SR leukemia, -52.8% (active); with RPMI-8226 leukemia it was 2.23% (active). The growth is -76.4% (active) in the assay on OVCAR-8 ovarian; -53.8% (active) in the assay on OVCAR-5 ovarian; -14.4% (active) in the assay on OVCAR-4 ovarian; 1.4% (active) with SK-OV-3 ovarian; -42.5% (active) in the assay on IGROV1 ovarian; -28.9% (active) with OVCAR-3 ovarian. Also, the growth with HS 578T breast is -40.4% (active); with NCI/ADR-RES ovarian it was -82.7% (active).

With `Cc1ccc(C(C)C)cc1Oc1cccc(-c2c(-c3ccc(C(F)(F)F)cc3)ncn2C2CCNCC2)n1`, the growth was -93.1% (active) with SK-MEL-2 melanoma; -91% (active) in the assay on EKVX NSCLC; -92.1% (active) in the assay on SN12C renal; -97.4% (active) in the assay on UO-31 renal; -94.9% (active) in the assay on TK-10 renal; -100% (active) in the assay with ACHN renal. Further, the growth was -98.1% (active) with CAKI-1 renal; -86.2% (active) with A498 renal; -73.8% (active) with CCRF-CEM leukemia; -80.3% (active) in the assay on MOLT-4 leukemia; -75.5% (active) in the assay on SR leukemia; -59% (active) in the assay with RPMI-8226 leukemia. The growth with OVCAR-8 ovarian is -66.9% (active); with OVCAR-5 ovarian, -69.5% (active); in the assay on OVCAR-4 ovarian it was -89% (active); with SK-OV-3 ovarian, -93.7% (active); in the assay on IGROV1 ovarian, -91.5% (active); in the assay with OVCAR-3 ovarian, -69.2% (active). Besides, the values for the growth in the assay with HS 578T breast and in the assay on NCI/ADR-RES ovarian were -63.1% (active) and -83% (active), respectively.
